Screens (PubChem BioAssay)
HIF-2a inh – blocks HIF-2a reporter activity. inhibition, % at 18.8 µM. AID 624352. actives 0.72% (n = 360,000). 786-0 RCC cells HIF-2a reporter, luciferase luminescence, overnight;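 active = inhibition of the luminescence signal of 40% or more relative to plate controls, in a single-dose primary screen at 18.75 µM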
TRPM1 prom inh – reduces MITF-dependent TRPM1 promoter luciferase signal. SK-MEL-5 TRPM1 promoter luciferase, 24 h. inhibition, % at 12.5 µM. actives 0.83% (n = 330,000). AID 488899;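 active = mean inhibition across replicates of 60% or more, whatever share of single replicates reaches that level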
Shn3 3UTR inh – reduces Shn3 3'UTR luciferase signal in osteoblasts; Clone20 osteoblast Shn3 3'UTR firefly luciferase, 24 h; actives 0.52% (n = 360,000); inhibition, % at 12.5 µM;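 active = mean inhibition of at least 75% with every replicate also reaching 75%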
LMP1 NFkB inh – Epstein-Barr LMP1 NF-kappaB reporter inhibition. LMP1-induced NF-kappaB luciferase reporter cells, luminescence. inhibition, % at 12.5 µM. actives 0.69% (n = 350,000); in the data active = inhibition above about 41%
TWEAK Fn14 block – TWEAK-Fn14 signaling inhibition | TWEAK-stimulated Fn14 reporter cells, luciferase luminescence, 8 h | actives 2% (n = 360,000) | inhibition, % at 10 µM; in the data active = inhibition above about 50%
TROY signal inh – blocks TROY-dependent signaling in reporter cells. Q293 LMP1-TROYcd NF-kB luciferase reporter, 4 h. inhibition, % at 10 µM. AID 1347056. actives 0.98% (n = 360,000);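 active = compounds whose plate-normalised and pattern-corrected inhibition of the luciferase reporter signal at the single screening dose is 50% or more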
Hits are given with their value; 0 = inactive; - = no result given. The list is not random: actives were taken first. Their share in the collection is about 3.4%.

SMILES | HIF-2a inh | TRPM1 prom inh | Shn3 3UTR inh | LMP1 NFkB inh | TWEAK Fn14 block | TROY signal inh
O=S(=O)(Nc1ccc2c(c1)OCO2)c1cccs1 | 0 | 0 | 0 | 0 | 0 | 0
Cn1c(=O)c(Cc2ccccc2)c(O)c2ccccc21 | 0 | 0 | 0 | 0 | 0 | 0
O=C(O)CSc1nnc(COc2cccc3ccccc23)n1Cc1ccccc1 | 0 | 0 | 0 | 0 | 0 | 0
CNC(=O)c1c(O)c2cccc3c2n(c1=O)CC3 | 0 | 0 | 0 | 0 | 53.1 | -
COCCn1c(=NC(=O)c2ccc(S(=O)(=O)N3CCOCC3)cc2)sc2cc(S(N)(=O)=O)ccc21 | 0 | 0 | 0 | 0 | 0 | 0
Cc1ccc(NC(=O)c2cccc(S(=O)(=O)N(C)c3ccccc3)c2)cc1S(=O)(=O)N1CCOCC1 | 0 | 0 | 0 | 0 | 53.6 | 0
CCOC(CCn1c(SCC(=O)NC2CCCC2)nc2ccccc2c1=O)OCC | 0 | 0 | 0 | 0 | 0 | 0
